The values that follow come from PubChem BioAssay (EPA / NIEHS).

Assay [1] in a line: APR_HepG2_CellCycleArrest_24hr: Apredica 24-hour HepG2 Assay for Cell Cycle Arrest (AID 2282905).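 Further: cell cycle arrest scored as ratio of 2N to 4N nuclear DNA content.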 To be noted: imaging, actives raise or lower the signal. The method in brief:
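Cell cycle arrest is scored from nuclear DNA content measured by high-content imaging of Hoechst 33342-stained HepG2 cells following 24-hour treatment at ten concentrations up to 200 uM, with DMSO as baseline.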

Assay [2] is described as follows: APR_HepG2_NuclearSize_24hr: Apredica 24-hour HepG2 Assay for Nuclear Size (AID 2282907). To be noted: high-content imaging, actives raise or lower the signal. The method in brief: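 Compounds in DMSO (final 0.5%) were added to human HepG2 hepatoma cells at ten concentrations up to 200 uM for 24 hr. Fixed nuclei were stained with Hoechst 33342, and nuclear diameter was quantified from automated images.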

Assay [3] in a line: APR_HepG2_CellLoss_24hr: Apredica 24-hour HepG2 Assay for Cell Loss (AID 2282908).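 On AC50: fit in both directions so a hit may be cell loss or gain.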 As to conditions: high-content imaging. In outline:
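Cell number is quantified by fluorescence imaging of Hoechst 33342-stained nuclei following dosing at 0.39–200 uM in 0.5% DMSO. Curves are fitted in both directions from the DMSO baseline.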

The nature of assay [4]: APR_HepG2_MicrotubuleCSK_24hr: Apredica 24-hour HepG2 Assay for Microtubule CSK Stabilty (AID 2282909). As to conditions: HepG2 microtubule cytoskeleton imaging, actives raise or lower the signal. The method in brief: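 Steps: dose HepG2 for 24 h (0.39–200 uM, 0.5% DMSO); fix 30 min in 3.7% formaldehyde at room temperature; permeabilize; stain alpha-tubulin 60 min; image microtubule cytoskeleton at 20x. Signal change fitted in both directions relative to DMSO.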

Assay [5] in a line: APR_HepG2_MitoticArrest_24hr: Apredica 24-hour HepG2 Assay for Mitotic Arrest (AID 2282910). To be noted: high-content imaging, actives raise or lower the signal. The method in brief: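 Compounds are dosed onto HepG2 cells across ten concentrations up to 200 uM for 24 hr. Cells are then fixed in 3.7% formaldehyde, permeabilised, and labelled for phospho-histone H3 and nuclei; images are scored by cell cycle analysis and fitted bidirectionally relative to DMSO.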

Assay [6] can be described thus: APR_HepG2_MitoMembPot_24hr: Apredica 24-hour HepG2 Assay for Mitochondrial Membrane Potential (AID 2282911). To be noted: imaging, actives raise or lower the signal. The method in brief: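 Human hepatoma HepG2 cultures received ten compound concentrations up to 200 uM for 24 hr. Membrane-potential dye signal, captured by automated fluorescence microscopy, was scored for gain or loss against DMSO controls.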

The nature of assay [7]: APR_HepG2_MitoMass_24hr: Apredica 24-hour HepG2 Assay for Mitochondrial Mass (AID 2282912). As to conditions: high-content imaging, actives raise or lower the signal. The method in brief:
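The liver line HepG2 was dosed in duplicate across a 0.39–200 uM series, with final DMSO held at 0.5% v/v, and harvested at 24 hr. High-content imaging measured mitochondrial dye staining.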

A short description of assay [8]: APR_HepG2_p53Act_24hr: Apredica 24-hour HepG2 Assay for p53 Activation (AID 2282913).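 Further: p53 protein immunofluorescence averaged per cell in HepG2 with Hoechst nuclei.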 To be noted: high-content imaging, actives raise or lower the signal. The method in brief:
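Automated fluorescence imaging quantifies p53 immunostaining in HepG2 cells after a 24 hr exposure (0.39–200 uM, duplicate, 0.5% DMSO). Nuclei are located by Hoechst 33342 staining.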

Assay [9] in a line: APR_HepG2_CellCycleArrest_72hr: Apredica 72-hour HepG2 Assay for Cell Cycle Arrest (AID 2282914). As to conditions: high-content imaging, actives raise or lower the signal. The method in brief:
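Cell cycle arrest in HepG2 was scored from nuclear DNA content after 72 hr compound treatment (0.39–200 uM). Activity, either gain or loss, was fitted against the DMSO baseline.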

The nature of assay [10]: APR_HepG2_CellLoss_72hr: Apredica 72-hour HepG2 Assay for Cell Loss (AID 2282915). To be noted: high-content imaging. The method in brief: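 Cell number comes from Hoechst 33342-labelled nuclei, imaged at 20x after 3.7% formaldehyde fixation. Dosing was 0.39–200 uM, ten concentrations in duplicate, 0.5% DMSO final, for 72 h. Bidirectional fit relative to DMSO baseline.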

A short description of assay [11]: APR_HepG2_P-H2AX_72hr: Apredica 72-hour HepG2 Assay for H2AX Phosphorylation (AID 2282916).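 Further: phospho-histone H2A.x immunostain intensity per cell marking DNA damage.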 As to conditions: imaging, actives raise or lower the signal. In outline: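 Following 72 hr treatment with 0.39–200 uM compound, HepG2 cells were formaldehyde-fixed, permeabilized and stained for phospho-H2A.x; signal was measured by high-content imaging and fitted bidirectionally against DMSO controls.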

Assay [12] in a line: APR_HepG2_MitoticArrest_72hr: Apredica 72-hour HepG2 Assay for Mitotic Arrest (AID 2282918). To be noted: high-content imaging, actives raise or lower the signal. In outline: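 Mitotic arrest in HepG2 is scored from phospho-histone H3 staining after 72 hr dosing across 0.39–200 uM, with DMSO at 0.5% v/v. Nuclei are identified by Hoechst 33342 and fluorescence intensity is quantified per cell.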

A short description of assay [13]: APR_HepG2_MicrotubuleCSK_72hr: Apredica 72-hour HepG2 Assay for Microtubule CSK Stabilty (AID 2282919). To be noted: HepG2 microtubule cytoskeleton, high-content imaging, actives raise or lower the signal. The method in brief:
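Read-out is tubulin fluorescence intensity from high-content imaging of HepG2 cells, with nuclei identified by Hoechst 33342. Treatment lasts 72 h at 0.39–200 uM, and curves are fitted bidirectionally against the DMSO negative control.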

Assay [14] in a line: APR_HepG2_P-H2AX_24hr: Apredica 24-hour HepG2 Assay for H2AX Phosphorylation (AID 2282920). As to conditions: high-content imaging, actives raise or lower the signal. The method in brief:
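Signal comes from a FITC-labeled secondary detecting phospho-histone H2A.x in fixed HepG2 cells, quantified by automated imaging at 20x. Dosing ran 24 hr across 0.39–200 uM with 0.5% v/v DMSO.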

A short description of assay [15]: APR_HepG2_StressKinase_72hr: Apredica 72-hour HepG2 Assay for Stress Kinase (AID 2282921). As to conditions: HepG2 stress kinase (phospho-c-Jun) imaging, actives raise or lower the signal. The method in brief:
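Fluorescence intensity of Cy3-tagged anti-phospho-c-Jun antibody, quantified per cell from Hoechst-defined nuclei across six images per well, served as the read-out following 72 h exposure (0.39–200 uM, 0.5% v/v DMSO).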

Assay [16] is described as follows: APR_HepG2_StressKinase_24hr: Apredica 24-hour HepG2 Assay for Stress Kinase (AID 2282922). To be noted: HepG2 stress kinase (phospho-c-Jun) imaging, actives raise or lower the signal. In outline:
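HepG2, 24 hr dosing, 0.39–200 uM in duplicate, 0.5% DMSO; formaldehyde fix (3.7%), 0.5% Triton X-100; anti-phospho-c-Jun + Cy3 secondary, Hoechst counterstain; ArrayScan imaging; bidirectional curve fit vs DMSO baseline.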

A short description of assay [17]: APR_HepG2_NuclearSize_72hr: Apredica 72-hour HepG2 Assay for Nuclear Size (AID 2282925). As to conditions: high-content imaging, actives raise or lower the signal. In outline:
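HepG2; cpd 0.39–200 uM, 10 conc, duplicate; 72 h; DMSO 0.5% v/v; fix 3.7% formaldehyde 30 min RT; Triton permeabilization; Hoechst 2 ug/mL; HCS imaging 20x; nuclear diameter; gain/loss fit vs DMSO.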

The nature of assay [18]: ATG_CRE_CIS: Attagene CIS-FACTORIAL HepG2 Assay for human cAMP Responsive Element (CRE) binding protein 3 (AID 2282926). As to conditions: HepG2 CRE cis-reporter, Attagene multiplexed mRNA; actives raise or lower the signal. The method in brief: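 We dosed HepG2 cells bearing multiple cis-promoter reporter units for 24 h and measured reporter mRNA by RT-PCR with capillary electrophoresis detection. Bidirectional concentration-response fitting used DMSO as negative control.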

Assay [19] addresses CCAAT/enhancer-binding protein beta (Homo sapiens) (UniProt P17676). Nature of the assay: ATG_C_EBP_CIS: Attagene CIS-FACTORIAL HepG2 Assay for human CCAAT/Enhancer Binding Protein (C/EBP) beta (AID 2282927). As to conditions: HepG2 Attagene cis-factorial transcription factor reporter; actives raise or lower the signal. In outline:
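Changes in reporter mRNA, rather than exogenous chimeric receptor activity, reflect native C/EBP signalling in transfected HepG2 cells dosed for 24 h; transcripts are detected by RT-PCR and capillary electrophoresis.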

Activity calls are given as the source filed them. How the source made its calls: active means hit-call score of the fitted dose curve at least 0.9, where 1 is the maximum; inactive means score below 0.9.

Chain of CCAAT/enhancer-binding protein beta (Homo sapiens) (P17676 whole entry, looked up): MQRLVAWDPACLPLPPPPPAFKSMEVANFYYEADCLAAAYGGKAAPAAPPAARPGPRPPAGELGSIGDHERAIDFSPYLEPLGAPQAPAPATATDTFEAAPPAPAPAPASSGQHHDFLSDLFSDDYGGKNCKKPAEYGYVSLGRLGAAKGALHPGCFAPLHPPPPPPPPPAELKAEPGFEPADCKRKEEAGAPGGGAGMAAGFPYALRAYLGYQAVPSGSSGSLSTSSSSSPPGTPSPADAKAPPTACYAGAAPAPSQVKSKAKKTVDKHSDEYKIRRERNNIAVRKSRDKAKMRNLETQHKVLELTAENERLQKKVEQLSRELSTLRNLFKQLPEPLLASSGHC

For `O=C(Nc1ccc2[nH]ccc2c1)c1cc2cc(F)ccc2n1Cc1cccc(F)c1`, the concentration at half-maximal activity (AC50) in [1] was 25.4 µM (active); in [3], 22.5 µM (active); in assay [4] it was 19.7 µM (active); in [5], 30.9 µM (active); in assay [6] it was 2.08 µM (active); in assay [8], 34.5 µM (active). The AC50 in [9] is 35.7 µM (active); in [10], 17.2 µM (active); in assay [11], 27.8 µM (active); in assay [12] it was 22 µM (active); in assay [14] it was 38.8 µM (active); in [19], 20.3 µM (active). Moreover, the call in assay [2], in assay [7], in assay [13], in assay [15], in assay [16] and in [17] was inactive. In addition, the molecule was called inactive in assay [18].

With `CCN1CCC2(CC1)COc1cc3c(cc12)N(C(=O)c1ccc(-c2ccc(-c4nnc(C)o4)cc2C)cc1)CC3`, the result in assay [1], in [2], in assay [4], in assay [6], in [9] and in [13] was inactive. The outcome in assay [17], in [18] and in assay [19] was inactive. Further, the concentration at half-maximal activity (AC50) in [3] was 17.5 µM (active); in assay [5] it was 13.2 µM (active); in assay [7], 7.43 µM (active); in [8] it was 25.8 µM (active); in [10] it was 9.88 µM (active); in [11] it was 41.7 µM (active). Moreover, the AC50 in [12] is 6.34 µM (active); in [14], 28.9 µM (active); in [15] it was 5.12 µM (active); in [16] it was 47.9 µM (active).

On to `CC12CC1(C)C(=O)N(c1cc(Cl)cc(Cl)c1)C2=O` (stereo not given), for which the result in [1], in assay [2], in assay [3], in assay [4], in assay [5] and in assay [6] was inactive. In addition, the molecule was called inactive in assay [7], in assay [8], in assay [9], in [10], in assay [11] and in assay [12]. Also, the molecule was called inactive in [13], in assay [14], in [15], in assay [16], in assay [17] and in [18]. Further, the result in assay [19] was inactive.

As to `O=c1[nH]c(=O)[nH]c(=O)[nH]1`, the molecule was classed as inactive in [1], in [2], in assay [3], in assay [4], in assay [5] and in [7]. Further, the outcome in [8], in [9], in assay [10], in assay [11], in [12] and in assay [13] was inactive. For the same molecule, the molecule was classed as inactive in assay [14], in assay [15], in assay [16], in assay [17], in assay [18] and in assay [19]. For the same molecule, in assay [6], the half-maximal activity concentration (AC50) was 61.3 µM (active).

As to `ClC1(Cl)C2(Cl)C3(Cl)C4(Cl)C(Cl)(Cl)C5(Cl)C3(Cl)C1(Cl)C5(Cl)C24Cl` (stereo not given), the molecule was called inactive in assay [1], in [2], in assay [3], in [4], in assay [5] and in [6]. Besides, the molecule was called inactive in assay [7], in assay [8], in [9], in [10], in assay [11] and in [12]. Further, the molecule was classed as inactive in assay [13], in [14], in [15], in [16], in assay [17] and in assay [18]. The result in assay [19] was inactive.
